Experimental data: PubChem BioAssay AID765 (NMMLSC, 2007)
Activity calls are given as the source filed them. Cut-off read from the data, not from the text of the source: active = inhibition above about 31%; inactive = the rest.

target: N-formyl peptide receptor 2 (Homo sapiens) (UniProt P25090); assay: FPRL1 fluorescent ligand binding inhibitors, cell-based, flow cytometry, single concentration (AID 765); conditions: FPRL1-expressing cells, stronger effect = higher value; at 5.1 µM unless noted
Sequence (P25090 whole entry, looked up): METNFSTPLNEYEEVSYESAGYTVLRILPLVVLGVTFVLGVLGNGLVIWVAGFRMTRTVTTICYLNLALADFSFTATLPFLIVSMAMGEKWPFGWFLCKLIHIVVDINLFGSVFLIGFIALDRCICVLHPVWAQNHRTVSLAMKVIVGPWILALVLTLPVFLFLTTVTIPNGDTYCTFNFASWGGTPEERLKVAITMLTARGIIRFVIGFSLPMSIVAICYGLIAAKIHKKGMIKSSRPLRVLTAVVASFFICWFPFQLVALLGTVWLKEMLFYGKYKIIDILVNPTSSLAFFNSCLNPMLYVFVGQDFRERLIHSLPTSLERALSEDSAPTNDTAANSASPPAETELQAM

inhibition, inactive:
COc1ccc(-c2cn3cccnc3n2)cc1NC(=O)C(C)Oc1ccccc1 (configuration not stated) -8.6% [at 5.7 µM]
Clc1cccc(-c2nc(N3CCN(c4ccccn4)CC3)nc3c2COc2ccccc2-3)c1 -0.8% [at 4.9 µM]
Cc1ccc(-c2cn3cccnc3n2)cc1NC(=O)C(C)C -3.4% [at 7.6 µM]
COc1ccc(C2CC(=O)c3cnc(N4CCN(Cc5ccc6c(c5)OCO6)CC4)nc3C2)c(OC)c1 (configuration not stated) -2.7% [at 4.4 µM]
O=C(c1cccc(F)c1)N1CCN(c2nc(-c3cccs3)cc(C(F)(F)F)n2)CC1 -12.6%
O=C(O)C1CC=CCC1C(=O)N1CCN(c2nc(-c3ccccc3Cl)c3cc(Br)ccc3n2)CC1 (configuration not stated) -6.7% [at 4 µM]
Cc1ccc(-c2cc(C(F)F)nc(N3CCN(c4cccc(Cl)c4)CC3)n2)cc1 -3.5% [at 5.4 µM]
COc1ccccc1-c1cc(C(F)(F)F)nc(N2CCN(c3ccccc3OC)CC2)n1 -2.8% [at 5 µM]
COc1ccc(-c2cn3cccnc3n2)cc1NC(=O)c1ccccc1F 0.8% [at 6.1 µM]
FC(F)(F)c1cc(-c2cccs2)nc(N2CCN(Cc3ccccc3)CC2)n1 12.5% [at 5.5 µM]
CC(N)C(=O)N1CCN(c2nc(-c3ccccc3)c3cc([N+](=O)[O-])ccc3n2)CC1 (configuration not stated) 3.9% [at 5.5 µM]
Cc1ccc(C(=O)N2CCN(c3nc(-c4ccccc4)c4cc(Br)ccc4n3)CC2)cc1 18% [at 4.6 µM]
